# Measured values published in PubChem BioAssay.
# “And” between values parts separate entries of the source, which are not always exact repeats. Equal values may be shown once. For part of these data: Measured potencies and affinities stand elsewhere. The source made the active and inactive calls. Unless noted, the rule behind the calls is not given here.
# Columns and labels:
# [1] = P. berghei load reduction in hepatocytes – cell-based, HepG2, luciferase luminescence, HepG2 viability, primary screen (AID 624349; in the data active = parasite load remaining mostly below about 12%, no sharp cut-off; inactive = mostly above about 10%;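 note: 100% = mean of DMSO negative control wells on the same plate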); settings: P. berghei liver stage in HepG2, luciferase luminescence, concentration not given here; parasite load remaining: stronger effect = lower value; viability: measured here: HepG2 viability without parasites
# [2] = target: 6-phosphogluconate dehydrogenase, decarboxylating (Homo sapiens) (UniProt P52209); experiment: inhibition of human phosphogluconate dehydrogenase – biochemical, recombinant enzyme, NADPH absorbance, primary screen (AID 1159550;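 active = at least 20% inhibition of 6-phosphogluconate dehydrogenase activity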); settings: recombinant 6PGD, NADPH absorbance 341 nm; at 10 µM; stronger effect = higher value
# Chain of 6-phosphogluconate dehydrogenase, decarboxylating (Homo sapiens) (P52209 whole entry, looked up): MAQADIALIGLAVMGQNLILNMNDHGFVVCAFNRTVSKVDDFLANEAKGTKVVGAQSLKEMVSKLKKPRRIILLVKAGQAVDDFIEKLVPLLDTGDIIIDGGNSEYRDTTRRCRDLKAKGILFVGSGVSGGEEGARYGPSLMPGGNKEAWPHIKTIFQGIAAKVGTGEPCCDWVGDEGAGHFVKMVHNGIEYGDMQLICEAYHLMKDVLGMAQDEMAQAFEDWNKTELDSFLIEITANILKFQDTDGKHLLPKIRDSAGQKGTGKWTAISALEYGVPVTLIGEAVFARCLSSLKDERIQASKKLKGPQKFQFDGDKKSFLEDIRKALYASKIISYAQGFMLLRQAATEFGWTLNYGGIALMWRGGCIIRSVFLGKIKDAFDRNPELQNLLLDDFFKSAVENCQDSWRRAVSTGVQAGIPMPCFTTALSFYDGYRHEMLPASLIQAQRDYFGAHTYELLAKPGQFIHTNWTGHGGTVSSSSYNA
# [3] = EMT-state selective cytotoxicity in co-culture – imaging, PC-3E GFP, TEM4-18 mCherry, primary screen (AID 1345086;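 active = compounds killing one labelled cell type while sparing the other, by normalised counts and ratio limits, not self-fluorescent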;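 for all read-outs here: cells exposed to compound for 72 h before imaging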;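 for red/green cell ratio (normalised): normalised mesenchymal count divided by normalised epithelial count so high means epithelial killing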); settings: PC-3E GFP / TEM4-18 mCherry co-culture, imaging cell counts, at 1 µM; for red/green cell ratio (normalised): actives lie on both sides, counts scaled to control wells, 1 = unselective
# [4] = viability loss with induced miR-34 in A549 – imaging, A549 dox-inducible miR-34, nuclei and caspase counts, primary screen (AID 1347080;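 active = compounds whose cell count with miR-34 switched on is under 0.7 times the count with it off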); settings: A549 miR-34 inducible, Hoechst nuclei count, 48 h
# [5] = MELAS cybrid and Rieske KO viability enhancers – cell-based, MELAS cybrids, Rieske KO mouse fibroblasts, CellTiter-Glo, primary screen (AID 1508586;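 active = mean z-score across replicates of 1.96 or higher in either the MELAS or the Rieske mutant cell line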;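 note: z relative to plate mean and SD of compound and empty wells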); settings: low glucose
# [6] = target: Mitogen-activated protein kinase 7 (Homo sapiens) (UniProt Q13164); experiment: Gal4-ERK5 driven luciferase induction – cell-based, HTS, primary screen (AID 1508626;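 active = luciferase signal above three times the same-plate solvent-only control wells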;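 note: luciferase driven by Gal4-ERK5 fusion binding five Gal4 sites before minimal TATA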); settings: HeLa Gal4-ERK5 transactivation, 18 h, at 5 µM, stronger effect = higher value
# Chain of Mitogen-activated protein kinase 7 (Homo sapiens) (Q13164 whole entry, looked up, the tested form may be a part): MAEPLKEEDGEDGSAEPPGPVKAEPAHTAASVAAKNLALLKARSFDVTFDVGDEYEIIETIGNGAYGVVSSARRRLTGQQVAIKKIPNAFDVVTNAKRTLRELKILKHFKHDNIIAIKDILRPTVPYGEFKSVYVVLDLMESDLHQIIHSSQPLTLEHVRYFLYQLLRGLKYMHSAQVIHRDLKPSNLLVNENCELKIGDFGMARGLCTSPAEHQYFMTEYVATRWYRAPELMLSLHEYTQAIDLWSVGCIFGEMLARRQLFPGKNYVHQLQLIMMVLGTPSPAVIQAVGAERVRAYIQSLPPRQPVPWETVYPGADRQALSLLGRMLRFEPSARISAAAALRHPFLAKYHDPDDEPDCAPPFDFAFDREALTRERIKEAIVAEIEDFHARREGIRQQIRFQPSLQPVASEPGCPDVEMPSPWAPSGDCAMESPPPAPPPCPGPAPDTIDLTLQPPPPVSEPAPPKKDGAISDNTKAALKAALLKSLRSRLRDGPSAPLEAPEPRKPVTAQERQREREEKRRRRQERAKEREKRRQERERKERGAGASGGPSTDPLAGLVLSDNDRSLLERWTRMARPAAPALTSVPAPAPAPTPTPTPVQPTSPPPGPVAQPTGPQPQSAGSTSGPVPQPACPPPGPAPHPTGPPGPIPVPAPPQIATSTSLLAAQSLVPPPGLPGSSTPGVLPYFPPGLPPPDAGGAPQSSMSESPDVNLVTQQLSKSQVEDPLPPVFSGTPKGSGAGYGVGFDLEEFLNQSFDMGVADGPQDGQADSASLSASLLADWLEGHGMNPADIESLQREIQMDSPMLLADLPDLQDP
# [7] = compounds altering circadian rhythm period length – cell-based, LOPAC library, luminescence reporter (AID 2774); settings: circadian reporter cells, at 7 µM, actives lie on both sides;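 note: values are relative to mean of DMSO wells on each plate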
# [8] = test system: Hepatitis C virus NS3 helicase; experiment: blockers of NS3h binding to ssDNA – biochemical, fluorescence polarization, LOPAC1280 library, primary screen (AID 687035; in the data active = inhibition above about 37%); settings: Purified HCV NS3 helicase, Cy5-dT15 ssDNA binding fluorescence polarization; stronger effect = higher value; concentration not given here
# [9] = compounds altering Cy5-DNA-NS3h complex signal – biochemical, LOPAC1280, artefact control for HCV NS3 helicase inhibitor project (AID 687037); settings: Cy5-DNA-NS3h complex fluorescence interference counterscreen
# [10] = blockers of cellular phospholipid synthesis – cell-based, LOPAC library, screen 4, primary screen (AID 1347384); settings: animal cells, phospholipid biosynthesis inhibition screen; at 10 µM
# [11] = galactose survival enhancers in mitochondrial complex I cybrids – cell-based, galactose medium, ATP luminescence, primary screen (AID 1645843;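 active = z-score of at least 1.8 in each of two replicates, scored against plate mean and spread of sample wells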;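 note: positive z means more ATP and so rescue of galactose-driven cybrid death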); settings: complex I mutant cybrid cells, 72 h, stronger effect = higher value
# [12] = blockers of polyQ-driven CASP3 activation – cell-based (AID 1583); settings: polyglutamine-induced caspase-3 activation, cell assay; stronger effect = higher value;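 tested at 10 µM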
# [13] = yeast 75Q aggregation reduction – 75Q-TubU reporter (AID 1593); settings: Yeast 75Q polyglutamine aggregation reporter
# [14] = restoration of touch response, mutant HTT neurons – whole organism, C. elegans mechanosensory neurons, N-terminal huntingtin (AID 1599); settings: C. elegans polyQ-huntingtin mechanosensory neurons, stronger effect = higher value
# [15] = blockers of cytochrome c efflux from mitochondria – biochemical, purified mitochondria (AID 1603); settings: stronger effect = lower value;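 note: mouse liver mitochondria challenged with calcium chloride; signal normalized to the plate average as 100%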
# [16] = polyglutamine aggregate formation blockers (AID 1604); settings: polyglutamine-induced protein aggregation inhibition assay; stronger effect = higher value; tested at 2.5 µM
# [17] = glutamate transport activators, MN-1 cells, MN-1 cell line (AID 1612); settings: MN-1 motor neuron cells, stronger effect = higher value;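 note: tested at 1 µM final; 0% = mean of DMSO vehicle wells on each plate; positive means more glutamate uptake than control and negative means less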
# [18] = GFP-Q80 aggregate reduction, neuronal-like cells, cell-based, NGF-treated PC12, GFPQ80 (AID 1614); settings: PC12 NGF-treated GFP-polyQ80 inclusion reduction;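 note: lower means fewer inclusions and 0 means no inclusions at all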
# [19] = 75Q-TubH aggregate inhibition, S. cerevisiae, yeast (AID 1616); settings: S. cerevisiae 75Q-TubH polyglutamine aggregation suppression; stronger effect = higher value
# [20] = measured here: epithelial PC-3E GFP cell survival
# [21] = measured here: mesenchymal TEM4-18 mCherry cell survival
# [22] = stronger effect = lower value, cell number ratio, induced over uninduced
# [23] = measured here: relative caspase fold change +Dox/-Dox
# [24] = measured here: total cells with miR-34 induction, stronger effect = lower value
# [25] = measured here: total cells without miR-34 induction
structure (smiles),measurement,setting,value
CC(=O)Oc1ccccc1C(=O)Oc1ccccc1C(=O)O,parasite load remaining,[1],36.8% (inactive) and 92.5% (inactive)
same,viability,[1],53.8% and 90.5%
same,inhibition,[2],14.2% (inactive)
same,red/green cell ratio (normalised),[3],1.07 (inactive)
same,normalised cell number,[3]; [20],0.97
same,normalised cell number,[3]; [21],1.04
same,fold change,[4]; [22],0.938 (inactive)
same,fold change,[4]; [23],0.828
same,cell count,[4]; [24],8700
same,cell count,[4]; [25],9270
same,z-score,"[5]; MELAS cybrid survival, CellTiter-Glo 48 h, stronger effect = higher value",-0.224 (inactive)
same,z-score,"[5]; Rieske KO mouse fibroblast survival, CellTiter-Glo 72 h",0.071
same,luciferase signal,[6],48 AU (inactive)
NC(N)=NC(=O)c1nc(Cl)c(N2CCCCCC2)nc1N,period change,[7],0.165 h (inactive)
same,inhibition,[8],-5% (inactive)
same,fluorescence ratio (interference),[9],0.9 (inactive)
same,inhibition,[2],12.2% (inactive)
same,red/green cell ratio (normalised),[3],0.8 (inactive)
same,normalised cell number,[3]; [20],1.26
same,normalised cell number,[3]; [21],1.01
same,fold change,[4]; [22],1.18 (inactive)
same,fold change,[4]; [23],1.04
same,cell count,[4]; [24],4710
same,cell count,[4]; [25],3990
same,outcome,[10],inactive
same,z-score,[11],-1.46 (inactive)
NCCCCN,inhibition,[12],-6.18%
same,score,[13],1.21
same,rescue above control,[14],9.16
same,cytochrome c release ratio,[15],0.9
same,inhibition of aggregation,[16],70.6%
same,glutamate uptake change,[17],0.99%
same,inclusion score,[18],2
same,aggregation suppression score,[19],1.37
same,period change,[7],0.01 h (inactive)
same,inhibition,[8],-3% (inactive)
same,fluorescence ratio (interference),[9],0.9 (inactive)
same,inhibition,[2],-11.8% (inactive)
same,red/green cell ratio (normalised),[3],1.04 (inactive)
same,normalised cell number,[3]; [20],0.98
same,normalised cell number,[3]; [21],1.02
same,fold change,[4]; [22],1.02 (inactive)
same,fold change,[4]; [23],1.7
same,cell count,[4]; [24],9820
same,cell count,[4]; [25],9630
same,outcome,[10],inactive
same,luciferase signal,[6],44 AU (inactive)
same,z-score,[11],0.975 (inactive)
